Among all 200,000 compounds or so, about 5,100 (2.5%) were called active. This is one part of a sample in which actives are shown more often than they occur.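 How the source made its calls: active means activation above the screen-wide mean activation plus 3 SD (cut at about 130% in these data); inactive means the rest.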
assay: STAT1 signaling activators, primary screen, cell-based, HTS, luciferase reporter (AID 932); conditions: NIH 3T3 STAT1-luciferase reporter, IFN-gamma, luminescence; at 5.5 µM; stronger effect = higher value; 100% = IFN-gamma alone, no compound;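 further: raw ratio to IFN-gamma control signal so 100% means no change and 0% no light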

Activation (% of control), inactive:
COc1ccc(CCNC(=O)C(=O)NCc2ccccc2C)cc1OC 96.8%, COc1cc(C(=O)OCc2ccc([N+](=O)[O-])cc2)cc(OC)c1OC 104%, COc1ccc2nc(Nc3nc4cc5c(cc4s3)OCCO5)sc2c1 114%, O=C(c1cccc2ccccc12)N1CCN(c2ccccc2F)CC1 101%, NS(=O)(=O)c1ccc(NC(=S)Nc2ccc(Br)c(Cl)c2)cc1 94.5%, Cc1ccccc1-c1nc(C#N)c(NCc2ccco2)o1 98.1%, O=C(CC1CCCCC1)NCc1ccco1 108%, Cc1cccc(C)c1N1CCN(S(=O)(=O)N2CCCCC2)CC1 96.7%, Cc1cc(NC(=O)CSc2nnc(Nc3ccccc3F)s2)no1 102%, O=C(Cc1cccc2ccccc12)NCCC1=CCCCC1 101%, CCOC(=O)C1CCCN(C(=O)COc2ccc(N(C)S(=O)(=O)c3ccc(C)cc3)cc2)C1 (stereo unspecified) 102%, COc1ccc(C2=NN(c3nc4ccccc4s3)C(=O)C2)cc1 101%, CCN(CCn1cccn1)Cc1cn[nH]c1-c1ccc(OC)cc1F 89%, COc1ccc(-n2cnc3cc(C(=O)NC4CCCC4)ccc32)cc1 110%, COCCCNC(=S)N(Cc1ccccc1)Cc1ccc(F)cc1 90%, COc1ccc(C2Nc3ccccc3C(=O)N2Cc2ccccc2)cc1Cn1nnc2ccccc21 (stereo unspecified) 101%, CCOc1ccc(NC(=O)NNC(=O)c2ccc(Cl)cc2Cl)cc1 97.2%, O=C(Nc1ccn(Cc2ccccc2)n1)c1n[nH]c([N+](=O)[O-])c1Cl 121%, C=CCSc1nc2ccccc2[nH]1 109%, COC(=O)COc1cccc2c(=O)n(CC(=O)NCCc3ccc(OC)c(OC)c3)ccc12 100%, O=C1NC(c2ccc(-c3ccccc3[N+](=O)[O-])o2)C(C(=O)c2ccc(Cl)cc2)C(O)(C(F)(F)F)N1 (stereo unspecified) 102%, Cc1cc(C)nc(-n2ncc3c2CC(c2ccc(C(C)C)cc2)CC3=O)n1 (stereo unspecified) 104%, CCCC(=O)Nc1nnc(-c2ccccc2)o1 103%, c1ccc(-n2ncc3c(N4CCCC4)ncnc32)cc1 115%, Cc1ccc2nc(-c3ccc(NC(=O)c4cccnc4)cc3)oc2c1 93.8%, CCc1ccc(C2C(C#N)=C(N)N(N(C)C)C3=C2C(=O)CCC3)s1 (stereo unspecified) 105%, O=C(CN1CCSCC1)N/N=C/c1ccc(Cl)cc1 107%, Cc1ccnc(NC(=O)c2ccoc2C)c1 127%, O=C(COC(=O)/C=C/c1nc2ccccc2s1)Nc1ccccc1Oc1ccccc1 95.5%, Cc1ccc(NC(=O)c2c(NC(=O)CCC(=O)O)sc3c2CCCCC3)cc1 105%, O=C(Nc1cccc(Cl)c1N1CCOCC1)c1ccc2c(c1)OCCO2 92.9%, CC(=O)c1cc(C#N)c(SCC(=O)Nc2nccs2)nc1C 108%, Cc1ccc(C(=O)CNc2ccc(F)cc2)cc1 111%, COc1ccc(-n2c(C)nc3c(cnn3-c3ccccc3)c2=O)cc1 88.7%, COc1ccc(CCNc2nc(-c3cccc(NC(C)=O)c3)cs2)cc1OC 88.5%, COc1ccccc1CNC(=O)C1Cc2ccccc2C(=O)O1 (stereo unspecified) 102%, O=C(Nc1ccc(Sc2ccc(Br)cc2)cc1)c1ccco1 93.9%, COc1cc(SC)ccc1C(=O)Nc1nc(C)cs1 12.9%, CCCc1c(C)nc2c(Br)cccc2c1Cl 97.5%, CCN(CC)C(=O)CSc1nc2ccccc2o1 110%, O=C(COc1ccccc1[N+](=O)[O-])NC1CC1 92.9%, COc1cc(S(=O)(=O)N2CCOCC2)ccc1NC(=O)COc1ccc(N(C)S(=O)(=O)c2ccc(C)cc2)cc1 88.9%, COc1ccccc1Oc1nc(-c2cccnc2)nc2ccccc12 102%, Cc1ccc(C)n1NC(=O)c1ccc([N+](=O)[O-])cc1 97.7%, COc1ccc(-c2csc(N3CCN(Cc4ccc5c(c4)OCO5)CC3)n2)cc1 101%, COc1ccc(CCn2ccc(O)c(Cc3ccc(Cl)cc3Cl)c2=O)cc1OC 92.6%, CCc1c(C)sc(NC(=O)/C=C/c2ccc3c(c2)OCO3)c1C(=O)OC 96.1%, Cc1ccsc1/C=C1\SC(N2CCOCC2)=NC1=O 127%, Cc1nc(N2CCOCC2)nc2c1CCCC2 98.4%

Activation (% of control), active:
O=C(Nc1ccc(Cl)cn1)c1cnn2cccnc12 153%, c1ccc(Nc2nc(-c3ccncc3)cs2)nc1 193%, c1cnc(Nc2nc(-c3ccc4ccccc4c3)cs2)nc1 164%, O=C(/C=C/c1ccc(N2CCOCC2)cc1)c1ccccc1 129%, COc1ccc(-c2cn3ccsc3n2)cc1 135%, Cc1ccc(Nc2nc(-c3ccc(O)cc3O)cs2)nc1 143%, Cc1ccc(N/N=C2\COC(C)(C)CC2=O)cc1 142%, Cc1cccc(-n2c(O)c(C=Nc3ccccc3N)c(=O)[nH]c2=O)c1 156%, O=C(Nc1ccc2c(c1)OCCO2)C1CCCN(c2ncccn2)C1 (stereo unspecified) 143%, Cc1noc(C)c1/C=N/Nc1ccc2ccccc2n1 157%, CC(=O)c1sc(N/N=C\c2ccc(C)cc2)nc1C 166%, Cc1ccc(/C=C/C(=O)Nc2cc(S(=O)(=O)N3CCCCCC3)ccc2OCC(F)(F)F)o1 139%

From PubChem BioAssay AID932 (The Scripps Research Institute Molecular Screening Center, 2007)
